KB-3-1 tox = qHTS assay for MDR1-selective chemotherapeutics: Primary screen using the parental adenocarcinoma cell KB-3-1 | KB-3-1 viability, CellTiter-Glo ATP luminescence, 72 h | Potency, µM (titrated, usually from 46.1 µM), actives largely listed as cytotoxic | hit rate 1.4% among 400,000 | AID 1347075, 2019; further: on the % scale 0 is the no-effect control and ±100 the full control effect; nearly all actives have a fitted effect of over 60% in size
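Luminescent ATP read-out (CellTiter-Glo) measures survival of drug-naive KB-3-1 cells after 72 h compound exposure at 37 °C. Titration series was screened from lowest to highest concentration, with DMSO vehicle plates as background controls.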
KB-V1 MDR tox = qHTS assay for MDR1-selective chemotherapeutics: Primary screen using the drug-selected MDR subline cells KB-V1; hit rate 3.4% among 400,000; Potency, µM (doses to about 46.1 µM), actives largely listed as cytotoxic; KB-V1 MDR cells viability, CellTiter-Glo, 72 h; AID 1347076, 2019; further: on the % scale 0 is the no-effect control and ±100 the full control effect; nearly all actives have a fitted effect of over 60% in size
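Cytotoxicity toward P-gp-expressing KB-V1 cells was determined as loss of CellTiter-Glo luminescence after 72 h at 37 degrees C. Compounds were tested in quantitative HTS format across a concentration range, with curves fitted to normalized data.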
ATXN2 expr inh = Primary qHTS for Inhibitors of ATXN expression. Potency, µM (series often up to 57 µM), for the others: top-dose activity change, negative = inhibition, hits mostly inhibitors. hit rate 0.72% among 360,000. HEK-293 ATXN2-luciferase reporter, luminescence, 24 h. AID 1745845, 2022; further: on the % scale 0 is the no-effect control and ±100 the full control effect; nearly all actives have a fitted effect of over 55% in size
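ATXN2-luciferase reporter cells (luciferase flanked by upstream and downstream ATXN2 gene portions) were treated 24 h at 37 °C with compounds at up to 57 uM. SteadyGlo luminescence gave expression; GF-AFC fluorescence gave viability.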
S2 tox = Viability Counterscreen for Primary qHTS for Inhibitors of ATXN expression. S2 cells (HEK-293 line with an ATXN2-luciferase reporter) viability, CellTiter-Fluor protease fluorescence, 24 h. Potency, µM (top dose mostly 56.7 µM), actives largely listed as cytotoxic. hit rate 0.49% among 400,000; further: nearly all actives have a fitted effect of over 40% in size
TGFb SMAD3 inh = qHTS for Inhibitors of TGF-b; HepG2 CAGA-GFP TGF-b/SMAD3 reporter, GFP fluorescence, 18 h; TGF-beta stimulated, 500 pg/mL final; hit rate 1.2% among 410,000; AID 588855, 2011; Potency, µM (highest dose often 46.1 µM), for inactives: top-dose activity, negative = inhibition, actives largely listed as inhibitors; further: on the % scale 0 is the no-effect control and ±100 the full control effect; nearly all actives have a fitted effect of over 65% in size
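Inhibition was scored as loss of TGF-beta-induced (500 pg/mL final, 18 hours, 37 degrees C) GFP in HEPG2 cells carrying a CAGA-GFP reporter, in DMEM with 1% FBS. Well GFP was summed per cell; Activity was normalised to unstimulated and stimulated DMSO wells, then concentration-response fitting.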
HepG2 tox = qHTS for Inhibitors of TGF-b: Cytotox Counterscreen; HepG2 CAGA-GFP viability, ATP luminescence, 18 h; Potency, µM (highest dose often 46.1 µM), inactives show top-dose activity change, negative = cytotoxicity, hits mostly cytotoxic; hit rate 0.76% among 410,000
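CellTiter-Glo luminescence gave cytotoxicity after 18 hours at 37 degrees C. The cells were HepG2 CAGA-GFP in 1% FBS DMEM, stimulated with 500 pg/mL TGF-beta after compound addition. %Activity was normalised to no-cell wells (complete cell-killing) and DMSO (no toxicity), and curves were fitted and classified.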
Starred values were filed as active, the others as inactive; i = inactive; u = inconclusive; x = not tested or not shown; [ ] = dose if it differs, or a comment. Compounds with a hit are over-represented: about 5.9% of the library has one in this group of screens. The call rests on the fitted dose curve; in most records, active means well fitted curve in the direction sought with a large enough effect; inconclusive means small, poorly fitted or top-dose-only effect, or another doubt; inactive means no such curve, though single readings can be large; an effect the other way counts as inactive or inconclusive. Potency means the concentration at half of the fitted maximal effect.

SMILES | KB-3-1 tox | KB-V1 MDR tox | ATXN2 expr inh | S2 tox | TGFb SMAD3 inh | HepG2 tox
COc1ccc2c(c1)/C(=C/c1cc(OC)c(OC)c(OC)c1)C(=O)N2 | 2.31µM* | u | -21.4% | u | u | -8.9%
Cc1ccccc1N(CC(=O)Nc1ccccc1C(=O)NCc1ccco1)S(=O)(=O)c1ccccc1 | 23.1µM* | i | -14.6% | i | 0.0% | 0.0%
CCc1ccc(CN2CCN(S(=O)(=O)Cc3ccccc3)CC2)cc1 | i | 10.3µM* | -11.9% | i | 5.5% | -1.1%
Cc1cccc(C)c1NC(=O)N1CCC(c2nc3ccccc3o2)CC1 | i | 20.6µM* | -10.9% | i | -13.0% | -21.2%
COC(=O)c1ccccc1-c1cc(C)cc2c1OC(CNC(=O)C1CCCO1)C2 (centres undefined) | x | x | x | i | x | x
Cc1ccc(-n2nnnc2-c2cnc3cc4c(cc3c2C)OCO4)cc1 | i | 23.1µM* | -8.3% | i | -2.8% | -6.8%
CCCNC(=O)c1nnsc1S(=O)(=O)c1ccc(Cl)cc1 | u | 23.1µM* | 14.5%[11.3 µM] | u | u | 17.8µM*
C=CCCC(=O)Nc1nc(C)c(-c2csc(Nc3ccccc3OC)n2)s1 | 7.31µM* | u | -20.0% | u | -22.1% | 9.3%
CCc1nc2c(OCCC3CCCCC3)cccn2c1N(C=O)Cc1ccc(OC)cc1 | i | u | u | i | u | 20µM*
COc1ccc(/C=C/C(=O)Nc2nc3n(n2)C(c2ccc(F)cc2)C=C(c2ccccc2)N3)cc1 (centres undefined) | i | i | 1.3% | i | 47.5% | -64.0%
Cc1ccc(S(=O)(=O)NC(C)C(c2cccs2)N2CCN(C)CC2)cc1 (centres undefined) | i | i | -14.8% | i | 4.0% | -8.6%
COc1ccc(NC(=O)CCCn2c(=O)c3sccc3n(Cc3ccc(C)cc3)c2=O)cc1 | i | i | -23.2% | i | 4.3% | -32.6%
CC(C)[C@H](N)c1nnc2n1N=C(c1ccc(Cl)cc1)CS2 | i | i | -10.5% | i | -1.4% | -6.7%
O=C(N/N=C/c1cccs1)c1ccc2ccccc2c1 | 20.6µM* | u | 6.0% | u | 19.9% | 1.6%
CN(C(=O)c1ccc(NC(=O)c2ccco2)cc1)c1ccccc1 | i | i | 17.1% | x | -2.5% | 7.94µM*
O=C(NCCc1ccccc1)c1ccc(CS(=O)(=O)Cc2ccccc2F)o1 | i | 14.6µM* | 13.3% | u | -4.0% | 0.9%
Cc1ccc(S(=O)(=O)N(Cc2ccc(Cl)cc2)c2ccccc2C(=O)NCc2ccco2)cc1 | i | 18.4µM* | -24.1% | u | 0.0% | -11.6%
CCCCCn1c(CCCNC(=O)c2ccc(Cl)cc2)nc2ccccc21 | u | u | -7.8% | i | u | -17.2%
CCOC(=O)[C@]12CCC=C1N(Cc1cccc3ccccc13)C(=O)[C@H](CC(=O)NCc1ccccc1)C2 | i | u | 0.0% | u | x | x
Cc1ccc(NC(=O)CNCc2ccccc2Cl)cc1S(=O)(=O)N(C)C | i | i | 7.3% | i | u | -19.3%
Cc1cc(C(=O)N2CCN(c3cccc(Cl)c3)CC2)c(C)o1 | 23.1µM* | i | -29.8% | i | -6.5% | -23.5%
COc1cc(C(O)c2nc(-c3ccc(C)c(C)c3)cs2)ccc1F (centres undefined) | i | i | -15.6% | i | -1.8% | -15.5%
CC1=C(C(=O)N(C(C)C)C(C)C)CC(CC(=O)NCc2ccco2)C(=O)N1Cc1ccc(C(C)(C)C)cc1 (centres undefined) | i | i | u | u | 17.8µM* | -31.8%
COc1cccc(-n2nc(C#N)c(Cl)cc2=O)c1 | u | i | 22.4µM* | 31.6µM* | 6.31µM* | 17.8µM*
O=C(CCCN1C(=O)/C(=C/c2cccc(Br)c2)SC1=S)N1CCOCC1 | u | u | 27.7% | i | 12.3% | 0.0%
SMILES | KB-3-1 tox | KB-V1 MDR tox | ATXN2 expr inh | S2 tox | TGFb SMAD3 inh | HepG2 tox
C=CCNC1=C2C[C@@H](C)C[C@H](OC)[C@@H](O)[C@@H](C)C=C(C)[C@H](OC(N)=O)[C@@H](OC)C=CC=C(C)C(=O)NC(=CC1=O)C2=O | x | x | 1.09µM* | x | x | x
O=C(Cc1csc(NC(=O)Nc2ccc(Cl)cc2)n1)NCc1ccccn1 | i | i | 22.4% | i | u | -15.9%
COc1ccc(C(=O)N(Cc2cc(OC)c(OC)c(OC)c2)C2CCS(=O)(=O)C2)cc1Cl (centres undefined) | i | i | 4.4% | i | 21.3% | 2.5%
CCC1=Nc2cc(C(=O)NCC3CCCO3)ccc2Sc2ccc(Cl)cc21 (centres undefined) | 9.2µM* | i | -29.8% | u | u | -19.0%
CC(C)Cc1nc2oc3c(=O)[nH]cnc3c2c2c1CCCC2 | i | 18.4µM* | -2.8% | u | 2.7% | 9.0%
Cc1ccc(CNC(=O)CSc2nc3ccsc3c(=O)n2-c2ccc(Br)cc2)cc1 | x | x | x | x | u | -10.0%
Cc1nn(Cc2ccccc2)c(C)c1NC(=O)CCCn1nc(C)c([N+](=O)[O-])c1C | i | 23.1µM* | 5.1% | i | -1.7% | -13.9%
Cc1ccccc1CS(=O)(=O)Cc1ccc(C(=O)NCCc2ccc(Cl)cc2)o1 | i | i | x | x | 14.1µM* | -19.2%
O=C(O)c1ccc(N2C(=O)/C(=C/C=C/c3ccccc3)SC2=S)cc1 | i | i | 2.6% | i | -11.6% | -5.3%
Cc1ccc(-n2ncc(C(=O)NCCCN3CCc4ccccc4C3)c2C2CCN(C(=O)OC(C)(C)C)CC2)c(C)c1 | x | x | x | x | u | -80.3%
CCOc1ccc(-c2c(C)nn3c(C)c(C(=O)NCCc4ccc(C)cc4)cnc23)cc1OCC | i | i | -1.6% | i | -23.5% | -4.1%
